# From PubChem BioAssay AID488969 (Vanderbilt High Throughput Screening Facility, 2010)
# Whole data set: some 110,000 compounds, median “z-score” near -0.1, cut for the highest 2% near 2. For the sample, the highest values were picked, then their nearest neighbours and some compounds at random. The source made the active and inactive calls.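 Rule for the calls: active = z-score in the third read window above 3 or below -3; inactive = the rest.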
# Molecular target: Metabotropic glutamate receptor 8 (Rattus norvegicus) (UniProt P70579)
# Test: mGluR8 Gi/Go-coupled signaling modulation – cell-based, rat, thallium flux, HTS, primary screen (AID 488969)
# Conditions: HEK293 rat mGluR8, GIRK (G protein-gated inwardly rectifying potassium channel) thallium flux, FluoZin2; at 10 µM; stronger effect = higher value; submaximal glutamate (EC20) added with thallium
# Sequence of Metabotropic glutamate receptor 8 (Rattus norvegicus) (P70579 whole entry, looked up): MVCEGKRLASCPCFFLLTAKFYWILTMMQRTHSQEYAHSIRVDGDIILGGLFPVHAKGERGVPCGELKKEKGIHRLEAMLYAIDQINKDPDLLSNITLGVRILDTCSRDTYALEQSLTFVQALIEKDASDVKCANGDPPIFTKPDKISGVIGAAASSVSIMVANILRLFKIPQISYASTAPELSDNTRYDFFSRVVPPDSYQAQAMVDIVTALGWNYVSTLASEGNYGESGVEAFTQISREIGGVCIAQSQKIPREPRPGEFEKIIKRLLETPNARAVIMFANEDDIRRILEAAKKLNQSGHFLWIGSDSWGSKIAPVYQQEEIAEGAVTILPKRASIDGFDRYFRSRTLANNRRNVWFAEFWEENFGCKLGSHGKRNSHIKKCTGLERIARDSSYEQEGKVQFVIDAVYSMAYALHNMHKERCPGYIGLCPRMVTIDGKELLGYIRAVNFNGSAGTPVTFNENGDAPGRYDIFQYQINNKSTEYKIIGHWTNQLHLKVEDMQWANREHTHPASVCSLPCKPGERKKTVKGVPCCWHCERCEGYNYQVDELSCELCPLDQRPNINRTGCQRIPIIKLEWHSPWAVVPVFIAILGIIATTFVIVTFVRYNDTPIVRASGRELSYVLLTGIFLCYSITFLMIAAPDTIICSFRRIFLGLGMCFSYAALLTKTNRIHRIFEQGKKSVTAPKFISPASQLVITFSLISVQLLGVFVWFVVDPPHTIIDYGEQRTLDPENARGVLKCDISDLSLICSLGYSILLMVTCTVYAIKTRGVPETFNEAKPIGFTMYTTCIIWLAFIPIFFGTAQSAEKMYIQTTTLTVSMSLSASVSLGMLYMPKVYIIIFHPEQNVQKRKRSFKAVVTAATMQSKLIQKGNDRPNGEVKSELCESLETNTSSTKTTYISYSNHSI
row,Compound,z-score
1,CCN(CC(=O)Nc1cccc(OC)c1)c1ncnc2sc(C)c(C)c12,-0.125
2,COc1cccc(C(=O)OC2CCCN(C)C2)c1 (stereo not drawn),-0.125
3,CCN(CC)c1ccc(NC(=O)c2nc3nc(C)cc(C(F)F)n3n2)cc1,3.02 (active)
4,CC(OC(=O)C1=COCCO1)C(=O)Nc1ccc(Oc2ccccc2)cc1 (stereo not drawn),0.0205
5,COCCCNCCOCCSc1ccc(Cl)cc1,0.918
6,Cc1ccccc1C(=O)Nc1ccccc1C(=O)NCc1ccccc1,-0.529
7,CN(C)S(=O)(=O)c1cc(NC(=O)COC(=O)c2ccc3c(c2)OCO3)ccc1Cl,10.1 (active)
8,O=C(COc1cccc(Cl)c1)NNC(=S)Nc1ccccc1,0.593
9,OC(COCCC12CC3CC(CC(C3)C1)C2)CN1CCCCC1 (stereo not drawn),-0.152
10,Cn1c(-c2sc3ccccc3c2Cl)n[nH]c1=S,13.3 (active)
11,CCCCc1ccc(NC(=S)Nc2ccc(Nc3ccc(OC)cc3)cc2)cc1,-0.0123
12,CCCCNC(=S)NNC(=O)c1csc(CC)c1,-0.0512
13,Cc1ccc(C2(C)NC(=O)N(CC(=O)Nc3c(C)n(C)n(-c4ccccc4)c3=O)C2=O)cc1 (stereo not drawn),-0.208
14,Cc1ccccc1Nc1nc(-c2sc(NC(=O)c3ccco3)nc2C)cs1,-0.239
15,FC(F)(F)c1nc2ccccc2nc1N/N=C\c1ccccc1,0.3
16,Cc1ccccc1OCC(=O)N/N=C/c1cccn1C,2.42
17,COc1ccc(/C=C/C(=O)NC(=S)NN2CCCCC2c2cccnc2)cc1 (stereo not drawn),0.454
18,O=S(=O)(Nc1ccc(N2CCOCC2)cc1)c1ccc(Cl)s1,-0.104
19,COC(=O)c1ccc(CSc2n[nH]c(C)n2)o1,-0.0591
20,O=C(NC(=S)Nc1ccc(N2CCOCC2)cc1)c1cccc([N+](=O)[O-])c1,0.169
21,COC(=O)c1ccc(Cl)c(NC(=O)CN2CCOCC2)c1,0.185
22,Cc1ccc(Cl)c(NC(=S)N(CCCN2CCOCC2)Cc2ccco2)c1,-0.227
23,CC(=O)N1N=C(c2ccc(C)cc2)OC1c1ccc(C(C)C)cc1 (stereo not drawn),-0.402

row,Compound,z-score
1,NC(Cc1ccc2nsnc2c1)C(=O)O (stereo not drawn),0.179
2,Cc1ccccc1-c1nn[nH]n1,-0.33
3,O=C(Nc1cc(C(F)(F)F)ccc1F)C1CCC1,0.411
4,CCOCCCn1c(SCC(=O)/C(C#N)=C(\C)N)nc2ccccc2c1=O,-0.243
5,O=c1[nH]c2sc3c(c2c(=O)n1Cc1ccccc1)CCC3,-0.117
6,CCN(CC)CCCn1c(=S)[nH]c2cc(C(=O)OC)ccc2c1=O,0.199
7,C/C(N)=C(/C#N)C(=O)CSc1nnc(COc2ccccc2Cl)o1,0.832
8,O=C(NCc1ccc(F)cc1)C1CCN(C(=O)NCc2ccccc2)CC1,0.336
9,O=C(CCCOc1ccc(Cl)cc1Cl)Nc1cccnc1,-0.0915
10,Cc1cc(N2CCN(c3ccccc3Cl)CC2)n2cc(-c3ccccc3)nc2n1,0.105
11,CC(C)C(=O)NCCc1nc2ccccc2n1C,0.0935
12,Cc1cccc(NC(=O)CN(c2ccc(C(C)C)cc2)S(=O)(=O)c2c(C)nn(C)c2C)n1,2.21
13,CCc1cc(=O)oc2cc3oc(C)c(C)c3cc12,-0.296
14,CCCC(=O)Nc1sc2c(c1C(=O)OC)C(C(=O)OC)CC2 (stereo not drawn),-0.0731
15,CCOC(=O)c1c(NC(=O)CSc2nnc(CNc3ccc(Cl)cc3)o2)sc(C)c1C,-0.783
16,COc1ccc(/C(O)=C/C(=O)C(=O)NNC(=O)C(O)(c2ccccc2)c2ccccc2)cc1,-0.343
17,CCCCc1ccc(NC(=S)Nc2ccc(Cl)c(S(=O)(=O)N(C)C)c2)cc1,5.93 (active)
18,Cc1cccc(NC(=O)c2sccc2-n2cccc2)c1C,-0.81
19,O=C(Nc1ncc(Cl)cn1)c1cccs1,0.0318
20,CC1(C)COC(c2cc([N+](=O)[O-])ccc2Cl)=N1,-0.41
21,COc1ccc(NC(=O)COC(=O)CC2CC3CCC2C3)c([N+](=O)[O-])c1 (stereo not drawn),-0.182
22,CCOC(=O)N1CCN(C(=O)c2ccc(CNS(=O)(=O)c3ccc(C)cc3)cc2)CC1,-0.952
23,CCCCn1nnc(NC(=S)NC(=O)c2ccc(-c3cccc(Cl)c3Cl)o2)n1,4.59 (active)

row,Compound,z-score
1,O=S(=O)(Cc1cc(Cl)nc(-c2ccccc2)n1)c1ccccc1,-0.303
2,COc1ccc(CC(=O)NCc2ccco2)cc1OC,-0.0499
3,Cc1nc(/N=C(\N)NC(=O)c2ccccc2)nc2ccccc12,2.8
4,C/C(=N\OCC(=O)Nc1ccc(F)c(F)c1F)c1cc2ccccc2o1,-1.92
5,Cc1cc(N2CCOCC2)nc(NCc2ccccc2)n1,-0.0745
6,CCC(=O)NC(=S)Nc1ccc(Cl)cn1,0.168
7,O=C(CSc1c[nH]c2ccccc12)NCc1ccc2c(c1)OCO2,2.27
8,CCn1cc(Br)c(C(=O)Nc2cccc(Cl)c2)n1,-0.412
9,Cn1nc(C(F)(F)F)c2cc(NC(=O)OCC(C)(C)C)sc21,-1.03
10,COC(=O)c1sccc1NC(=S)N1CCN(c2ccccc2)CC1,-0.397
11,CC1=C(C(=O)N2CCCCC2)C(c2cccs2)C2=C(CCCC2=O)N1 (stereo not drawn),0.187
12,COc1ccc(S(=O)(=O)Cc2ccc(C(=O)NCc3cccnc3)o2)cc1,-0.0868
13,Cc1ccc(Cc2cnc(NC(=O)c3ccco3)s2)cc1,-0.555
14,O=C(O)CCC(=O)NC1CCCCC1NC(=O)CCC(=O)O (stereo not drawn),2.2
15,Cc1ccc(C)n1-c1ccc(C(=O)NCC2CCCO2)cc1 (stereo not drawn),-0.25
16,Nc1c(C(=O)N2CCCCC2)sc(=S)n1-c1ccccc1,-0.163
17,NC(=O)c1c(NC(=O)CSc2nc3c(c(C(F)(F)F)n2)CCc2ccccc2-3)sc2c1CCCC2,-0.123
18,CC(C)c1ccccc1N=C1SCCN1C1CCS(=O)(=O)C1 (stereo not drawn),0.193
19,Cc1c(NC(=O)C(=O)/C=C(\O)c2ccc(Br)cc2)c(=O)n(-c2ccccc2)n1C,-0.237
20,Cc1cccc(C(=O)NCC2CCCO2)c1 (stereo not drawn),2.21
21,CCOC(=O)c1c(-c2ccc(C)o2)csc1NC(=S)NC(=O)c1cccs1,3.05 (active)
22,CCOc1ccc(CC(=O)Nc2c(C(N)=O)oc3ccc(Br)cc23)cc1OCC,-0.0702
23,CC1CC(C)CN(CCCNC(=O)Cn2ncc3c(=O)oc4ccccc4c32)C1 (stereo not drawn),-0.462

row,Compound,z-score
1,O=[N+]([O-])c1ccc(N2CCN(S(=O)(=O)c3ccccc3[N+](=O)[O-])CC2)cc1N1CCc2ccccc2C1,-0.00158
2,CCCCn1nnnc1SCC(=O)c1cc(Cl)ccc1OC,-1.36
3,COC(=O)[C@H](CC(C)C)NC(=O)Nc1ccc2c(c1)OCCO2,3.6 (active)
4,Cc1ccc(C)c(/C=N/NC(=S)NCCc2ccccc2)c1,1.17
5,Cc1ccc(S(=O)(=O)N(C)C)cc1NC(=O)COC(=O)c1ccc2c(c1)OCO2,1.63
6,CCc1c(C)n([O-])c2c([n+]1=O)CCC2,0.305
7,Cc1nn(-c2ccc(F)cc2)c(Cl)c1/C=N/NC(=O)c1cccc(S(=O)(=O)N2CCCC2)c1,-0.115
8,O=C(Nc1ccccc1)c1ccc(N2CCN(c3ccccc3)CC2)c(S(=O)(=O)N2CCOCC2)c1,-0.142
9,Cn1c(NC(=O)c2ccco2)cc(=O)n(C)c1=O,-0.188
10,Cc1ccccc1C(=O)NNC(=S)NC(=O)c1ccc(Cl)cc1Cl,4.35 (active)
11,Fc1cccc2sc(Nc3nc4cc5c(cc4s3)OCO5)nc12,5.54 (active)
12,COc1ccc(C2c3c(ccc4ccccc34)Oc3ncn4nc(Cc5ccc(OC)c(OC)c5)nc4c32)cc1 (stereo not drawn),-0.169
13,CCOC(=O)c1ccc(S(=O)(=O)NCC(c2ccc(N(C)C)cc2)c2c[nH]c3ccccc23)cc1 (stereo not drawn),0.201
14,CC(=O)N1c2c(cc(Br)cc2S(=O)(=O)NCC2COc3ccccc3O2)CC1C (stereo not drawn),0.248
15,CN1CCN(CC(=O)N2c3ccccc3C(C)(c3ccccc3)CC2(C)C)CC1 (stereo not drawn),3.59 (active)
16,CCCn1c(=S)[nH]c2cc(C(=O)N3CCc4ccccc43)ccc2c1=O,1.07
17,COc1ccccc1Nc1nc2nonc2nc1N1CCC(C)CC1,-0.00241
18,Cc1cc([N+](=O)[O-])ccc1-c1ccc(C2Nc3ccccc3C(=O)N2O)o1 (stereo not drawn),3.53 (active)
19,N#CCCN1CCN(S(=O)(=O)c2ccc3c(c2)OCCCO3)CC1,-0.473
20,COc1cc(CNCCc2c[nH]c3ccccc23)ccc1OCc1ccc(F)cc1,3.41 (active)
21,CCc1ccc2[nH]c(O)c(N=Nc3nc(-c4ccccc4)cs3)c2c1,2.89
22,O=C1CCCN1CN(C(=O)c1ccc2c(c1)OCO2)c1cccc(Cl)c1,-0.21
23,CCN=c1scc(-c2ccccc2)n1/N=C/c1ccccn1,-0.0993

row,Compound,z-score
1,Cc1ccc(OCc2nnc(SCC(=O)c3cccs3)n2-c2ccccc2)cc1C,0.316
2,c1nc(N2CCOCC2)c2c3c(sc2n1)CCCC3,-0.441
3,CC(=O)c1cccc(NC(=S)NC(=O)c2ccccc2Cl)c1,1.17
4,O=c1c2c(n3nnnc3n1Cc1ccccc1)-c1ccccc1CC21CCCC1,0.0259
5,O=C(NC(=S)N1CCN(Cc2ccc3c(c2)OCO3)CC1)c1cccc(Br)c1,9.35 (active)
6,COc1ccccc1Nc1nc2nonc2nc1N1CCCCC1C (stereo not drawn),-0.202
7,CC(C)(C)S(=O)(=O)c1nc2ccccc2s1,0.279
8,CCOC(=O)C(C)(C)Sc1nc2c(cnn2-c2ccc(Cl)cc2)c(=O)[nH]1,-0.781
9,CCCCNC(=S)Nc1cc([N+](=O)[O-])ccc1C,0.706
10,COc1ccc(C(=O)NC(=S)N(Cc2ccccc2)Cc2ccccc2)cc1,16.8 (active)
11,O=C(Nc1ncccn1)c1cc([N+](=O)[O-])cc([N+](=O)[O-])c1,-0.131
12,CC(=O)Nc1ccc(C(=O)OC2CCCCC2=O)cc1 (stereo not drawn),0.0145
13,c1ccc2c(c1)CC1(CCCC1)n1nnnc1-2,-0.648
14,CCOC(=O)C(CC)Sc1nnc2cc(C)c3ccccc3n12 (stereo not drawn),7.83 (active)
15,COc1ccc(C(C)N2CC34C=CC(O3)C(C(=O)O)C4C2=O)cc1 (stereo not drawn),0.302
16,Cc1cc(C)c(C(=O)CSc2nnc(-c3cccnc3)n2C)c(C)c1,0.116
17,CCC(=O)Nc1ccc(N2CCCCC2)cc1,-0.169
18,C/C(Cl)=C\Cn1c(NCCCn2ccnc2)nc2c1c(=O)n(C)c(=O)n2C,-0.632
19,COC(=O)c1ccc(NC(=S)Nc2ccccc2)cc1,0.0759
20,O=C(COC(=O)c1ccc(Br)o1)Nc1cccc(S(=O)(=O)N2CCCCCC2)c1,0.698
21,COc1ccc(C(=O)Nc2ccc3c(c2)OCCO3)cc1,-0.168
